# Hits are enriched below; roughly 2.2% of the tested compounds scored in any of these assays.
# APP transl inh: APP translation inhibition | SH-SY5Y APP 5'UTR-luciferase reporter, luminescence | inhibition, % at 2 µM | 190,000 compounds, 0.82% hits | AID 1285;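 active = inhibition above a set limit, derived from the sample mean plus 3 SD, cut at about 45% in these data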
# BaF3 tox: counter-screen for JAK2V617F inhibitors: parental Ba/F3 viability inhibitors | CellTiter-Glo ATP luminescence | inhibition, % at 5.6 µM | 220,000 compounds, 1.1% hits | AID 1486;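 active = inhibition above a per-campaign cutoff, the mean inhibition of all tested compounds plus 3 SD, cut at about 27% in these data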;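 note: 0% = DMSO wells and 100% = JAK Inhibitor I control wells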
# KLF5 inhibitor: kruppel-like factor 5 inhibition; DLD-1 KLF5 promoter-luciferase reporter, luminescence; inhibition, % at 5 µM; 290,000 compounds, 0.23% hits;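 active = inhibition above a per-plate limit of that plate's mean compound inhibition plus 3 SD, cut at about 60% in these data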;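 note: 0% = DMSO wells and 100% = LY294002 at 200 µM; higher means less KLF5 promoter-driven luciferase light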
# Ba/F3 V617F tox: lowers viability of Ba/F3 cells expressing EpoR and JAK2V617F; ATP luminescence; inhibition, % at 5.6 µM; 220,000 compounds, 1.1% hits;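 active = inhibition above the campaign mean plus 3 SD over all tested compounds, cut at about 24% in these data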;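 note: cytokine-independent growth of Ba/F3 cells driven by EpoR plus mutant JAK2; 0% = DMSO-treated cells and 100% = JAK inhibitor I control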
# aSyn 5UTR inh: 5' untranslated region of α-synuclein, MLPCN primary screen; alpha-synuclein 5'UTR reporter, inhibitor activity; 300,000 compounds, 0.82% hits; inhibition, % (tested at 7.5 µM); in the data active = inhibition above about 60%;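 note: H4 neuroglioblastoma cells stably carrying SNCA 5'UTR luciferase fusion; 0% = DMSO wells and 100% = positive control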
# IEC-6 cytotox: IEC-6 cytotoxicity, counter-screen for KLF5 inhibitors | luminescence viability | inhibition, % at 5 µM | 290,000 compounds, 0.78% hits | AID 1825;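 note: 0% = plate median of test compound wells and 100% = cytotoxic reference compound wells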
# BaF3 tox 2: parental Ba/F3 viability inhibition for JAK2V617F counter-screen; CellTiter-Glo luminescence; cells kept alive by added IL-3; shares compounds with Ba/F3 V617F tox; inhibition, % at 5.6 µM; 580 compounds, 31% hits;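 active = cell growth inhibition above the hit limit set in the earlier mutant JAK2 cell screen, cut at about 27% in these data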;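 note: plate controls were DMSO-treated cells for no effect and JAK Inhibitor I control wells for full effect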
# JAK2V617F conf: Ba/F3 EpoR-JAK2V617F viability loss, confirmation | 580 compounds, 66% hits | shares compounds with Ba/F3 V617F tox | CellTiter-Glo luminescence | inhibition, % at 5.6 µM;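 active = mean inhibition above the hit cutoff derived in the earlier primary screen, cut at about 25% in these data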;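 note: 0% = DMSO-treated cells and 100% = JAK inhibitor I control wells; higher means lower luminescence from reduced cell ATP and viability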
# IEC-6 tox confirm: confirmation of cytotoxic compounds in rat IEC-6 intestinal epithelial cells | shares compounds with IEC-6 cytotox | AID 1907 | inhibition, % at 5 µM | 1,900 compounds, 63% hits | IEC-6 rat intestinal epithelial viability, luminescence;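 note: 0% = vehicle and 100% = reference cytotoxic drug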
# An asterisk follows results filed as active; . = not tested or not shown. Cut-off read from the data, not from the text of the source, unless noted: active = inhibition above about 22%; inactive = the rest.
SMILES,APP transl inh,BaF3 tox,KLF5 inhibitor,Ba/F3 V617F tox,aSyn 5UTR inh,IEC-6 cytotox,BaF3 tox 2,JAK2V617F conf,others
Cc1c(Cc2ccccc2)c(=O)oc2cc(OC(C)C(=O)NCC3CCC(C(=O)O)CC3)c(Cl)cc12 (configuration not stated),.,.,-18.4,.,13.0,-0.9,.,.,
O=C(O)CSc1cccc[n+]1[O-],2.2,0.7,-23.1,-2.9,13.7,-4.6,.,.,
COc1cc(/C=C2\SC(=S)N(Nc3ccccc3)C2=O)ccc1O,-34.4,3.7,-67.5,-2.1,-145.2,11.6,.,.,
COc1ccc2c3c(cccc13)C(=O)N(O)C2=O,9.7,1.5,21.7,30.1*,7.3,62.8*,-2.1,17.8,IEC-6 tox confirm=33.3*
O=C(Nc1nc(-c2ccncc2)cs1)c1ccco1,-7.5,6.9,-37.2,-1.5,-85.6,-2.4,.,.,
CCOc1ccc(Nc2nc(N)nc(CCl)n2)cc1,.,10.4,-54.2,98.6*,96.0*,100.5*,16.8,99.2*,
CCCNC(=O)CCn1nc(-c2ccc(C)cc2)c2ccccc2c1=O,.,.,-15.7,.,16.9,-1.3,.,.,
Cc1cc(NC(=O)CSc2nnc(-c3ccccc3)c(-c3ccccc3)n2)no1,62.7*,3.2,-3.1,-1.6,38.9,-4.0,.,.,
COc1ccc(NC(C)=O)c(C)c1,-3.8,8.5,-1.0,0.5,8.4,-6.0,.,.,
CC(=O)Cc1cc(O)c2ccccc2c1OC(=O)c1ccccc1,-6.6,-3.8,-12.3,27.8*,-7.4,54.9*,27.6*,40.5*,IEC-6 tox confirm=-9.2
COc1ccc(/C=N/OCC(=O)OCC(=O)N(C)c2ccccc2)cc1,.,.,.,.,3.3,.,.,.,
Cc1ccc(NC(=O)/C=C/c2ccc([N+](=O)[O-])s2)cc1,84.5*,2.2,-15.8,-0.8,-212.4,-0.9,.,.,
O=C(CN1CCN(c2ccccc2Cl)CC1)NC1CCCc2ccccc21 (configuration not stated),-18.8,3.4,2.7,1.9,-11.2,-2.1,.,.,
CCCCCCN(C(=O)CCl)c1ccccc1,.,-0.1,-52.6,49.3*,-37.5,-6.4,0.8,62.7*,
Cn1cc([N+](=O)[O-])c(C(=O)Nc2cc(Oc3ccccc3)cc([N+](=O)[O-])c2)n1,97.4*,1.6,-9.9,26.4*,11.8,22.7*,32.3*,98.6*,IEC-6 tox confirm=18.8
O=C1OC(/C(=C\Nc2cc(Cl)ccc2O)[N+](=O)[O-])c2ccccc21 (configuration not stated),-43.2,13.1,6.5,45.9*,-102.1,-2.6,4.2,55.9*,
O=C(NNC(=O)c1ccc[nH]1)c1cc(Cl)cc(Cl)c1,.,.,-18.4,.,-0.1,-6.7,.,.,
CNC(=S)Nc1ccc(Br)cc1,4.0,7.5,-6.0,-0.4,-35.1,6.2,.,.,
N#CC1=C(N)Oc2cc3ccccc3cc2C1c1cccnc1 (configuration not stated),7.0,24.6,0.3,30.1*,-16.1,47.3*,30.6*,47.5*,IEC-6 tox confirm=43.8*
CCc1c(C(=O)NNC(=O)Nc2ccc3c(c2)OCO3)csc1C,.,.,-5.0,.,-48.5,-1.4,.,.,
Cc1c(NC(=O)COC(=O)c2cc(-c3ccc(-c4ccccc4)cc3)nc3ccccc23)c(=O)n(-c2ccccc2)n1C,-99.6,20.7,-59.4,30.1*,-34.3,2.3,58.9*,72.0*,
CCOc1ccc(N(CC(=O)Nc2ccc(C)cc2)S(=O)(=O)c2c(C)noc2C)cc1,-20.5,-0.9,-1.1,-2.3,-0.1,-0.7,.,.,
Cc1cccc(Nc2nc(N)nc(CCl)n2)c1C,.,3.5,-22.2,99.6*,3.2,101.7*,4.5,98.4*,IEC-6 tox confirm=1.0
O=C(NCCCCCCNC(=O)OCCO)OCCO,-10.4,5.4,9.2,83.8*,-12.7,5.2,-5.1,7.1,
CC(C)c1ccc(CNc2c([N+](=O)[O-])c(=O)oc3ccccc23)cc1,-2.3,9.5,-23.8,7.3,-70.8,8.6,.,.,
SMILES,APP transl inh,BaF3 tox,KLF5 inhibitor,Ba/F3 V617F tox,aSyn 5UTR inh,IEC-6 cytotox,BaF3 tox 2,JAK2V617F conf,others
CCCCN(S(=O)(=O)c1ccccc1)S(=O)(=O)c1ccccc1,.,.,-27.1,.,18.2,-8.3,.,.,
CC(C)c1ccc(N(C(=O)c2snc(C(N)=O)c2N)C(C(=O)NC2CCCC2)c2ccncc2)cc1 (configuration not stated),.,.,8.7,.,-2.8,-2.6,.,.,
CCCc1cc(=O)n2[nH]cc(-c3ccc(Cl)cc3)c2n1,.,.,-22.5,.,70.9*,22.9*,.,.,IEC-6 tox confirm=5.5
Cc1ccc(/C=C2\SC(=S)N(CCCC(=O)Nc3ccccc3C(=O)O)C2=O)cc1,.,.,6.2,.,67.6*,6.9,.,.,
CCCCC(=O)Nc1ccc(C(=O)N2CCC(C(=O)OCC)CC2)cc1,2.6,37.9*,-10.7,-4.0,18.3,2.4,.,.,
COc1ccc(C(=O)N2CCn3c2nc2ccccc23)cc1,-17.1,5.2,-73.0,-0.2,-108.4,0.4,.,.,
O=C(Nc1ccccc1)C1=C[C@@H](C2CC2)C[C@@H](OCCCCO)O1,-37.6,-0.2,-0.1,-1.8,-50.8,1.1,.,.,
COc1ccc(/C=N/NC(=O)c2cccnc2)cc1COc1ccc([N+](=O)[O-])c(C)c1,.,17.8,57.3,25.3*,97.9*,45.2*,46.9*,93.2*,IEC-6 tox confirm=43.4*
CC1CCN(C(=O)CSc2ccc(-c3cccnc3)nn2)CC1,.,.,-29.5,.,9.9,5.0,.,.,
COc1ccc(N(CC(=O)Nc2cc(Cl)ccc2C)S(=O)(=O)c2c(C)n[nH]c2C)cc1,.,.,22.1,.,9.8,37.8*,.,.,IEC-6 tox confirm=12.2
O=[N+]([O-])c1ccc(Sc2nnnn2-c2ccccc2)nc1,93.8*,2.8,-2.6,68.9*,-19.7,37.5*,29.4*,99.7*,IEC-6 tox confirm=44.2*
CCOC(=O)C1CCN(C(=O)CCc2c(C)nc3cc(-c4ccccc4)nn3c2C)CC1,22.9,4.1,-12.4,-3.9,66.5*,-4.0,.,.,
O=S(=O)(c1ccc(Cl)cc1)N1CCCC(C(F)(F)F)C1 (configuration not stated),3.2,6.1,-18.0,2.3,-12.8,1.8,.,.,
N#C/C(=C\c1cn(Cc2ccccc2)c2ccccc12)C(=O)NCc1ccco1,2.1,9.4,8.7,2.5,67.8*,1.5,.,.,
CN(C)S(=O)(=O)N1CCN(CC(O)COc2ccc(-c3ccccc3)cc2)CC1 (configuration not stated),.,.,-16.3,.,6.3,-5.1,.,.,
CCCN1CCC(NCc2cn(C)nc2-c2ccc(Oc3ccccc3)cc2)CC1,.,67.5*,-8.9,52.5*,-33.2,35.9*,.,.,IEC-6 tox confirm=43.0*
O=C(c1ccc(F)cc1F)N1CCN(c2ccccn2)CC1,.,.,-34.6,.,17.0,1.4,.,.,
O=C(O)c1ccccc1N=Cc1c(O)n(-c2nccs2)c(=O)c2ccccc12,.,2.1,-14.7,17.0,-3.9,3.3,.,.,
Cc1ccc(C(=O)Nc2cccc(C(O)c3ccccc3)c2)cc1 (configuration not stated),.,.,.,.,2.3,.,.,.,
Cc1ccccc1OCC(=O)N1CCN(C(=O)COc2ccccc2C)CC1,.,.,-8.8,.,-2.3,2.6,.,.,
